Screening data from PubChem BioAssay.
This is a sample that favours compounds with a hit; in the whole collection about 12% have one here.
HP1b binding inh: HTS for Inhibitors of HP1-beta Chromodomain Interactions with Methylated Histone Tails. AlphaScreen HP1-beta / biotin-H3K9me3 peptide binding. actives 0.56% (n = 390,000). Chromobox protein homolog 1 (Homo sapiens), P83916. Potency, µM (titrated, usually from 114 µM), without a hit: at the top dose activity change, negative = inhibition, actives largely listed as inhibitors; note: nearly all actives have a fitted effect of over 70% in size
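AlphaScreen: HP1-beta (50 nM) preformed 30 min with biotin-H3(1-18)K9me3 peptide (50 nM) in PBS pH 7.4, 0.01% Tween-20. Compound added for 30 min at RT, then streptavidin donor/nickel chelate acceptor beads (10 ug/mL) for 30 min.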
L3MBTL1 inh: qHTS Assay for the Inhibitors of L3MBTL1; Lethal(3)malignant brain tumor-like protein 1 (Homo sapiens), Q9Y468; AlphaScreen L3MBTL1–H3K9me1 peptide binding; Potency, µM (top dose mostly 57.1 µM), for the others: at the highest dose activity, negative = inhibition, hits mostly inhibitors; actives 0.66% (n = 230,000); AID 485360, 2010; note: % is set by controls: 0 for no effect and ±100 for the full control effect; nearly all actives have a fitted effect of over 60% in size
Target sequence (Q9Y468 whole entry, looked up): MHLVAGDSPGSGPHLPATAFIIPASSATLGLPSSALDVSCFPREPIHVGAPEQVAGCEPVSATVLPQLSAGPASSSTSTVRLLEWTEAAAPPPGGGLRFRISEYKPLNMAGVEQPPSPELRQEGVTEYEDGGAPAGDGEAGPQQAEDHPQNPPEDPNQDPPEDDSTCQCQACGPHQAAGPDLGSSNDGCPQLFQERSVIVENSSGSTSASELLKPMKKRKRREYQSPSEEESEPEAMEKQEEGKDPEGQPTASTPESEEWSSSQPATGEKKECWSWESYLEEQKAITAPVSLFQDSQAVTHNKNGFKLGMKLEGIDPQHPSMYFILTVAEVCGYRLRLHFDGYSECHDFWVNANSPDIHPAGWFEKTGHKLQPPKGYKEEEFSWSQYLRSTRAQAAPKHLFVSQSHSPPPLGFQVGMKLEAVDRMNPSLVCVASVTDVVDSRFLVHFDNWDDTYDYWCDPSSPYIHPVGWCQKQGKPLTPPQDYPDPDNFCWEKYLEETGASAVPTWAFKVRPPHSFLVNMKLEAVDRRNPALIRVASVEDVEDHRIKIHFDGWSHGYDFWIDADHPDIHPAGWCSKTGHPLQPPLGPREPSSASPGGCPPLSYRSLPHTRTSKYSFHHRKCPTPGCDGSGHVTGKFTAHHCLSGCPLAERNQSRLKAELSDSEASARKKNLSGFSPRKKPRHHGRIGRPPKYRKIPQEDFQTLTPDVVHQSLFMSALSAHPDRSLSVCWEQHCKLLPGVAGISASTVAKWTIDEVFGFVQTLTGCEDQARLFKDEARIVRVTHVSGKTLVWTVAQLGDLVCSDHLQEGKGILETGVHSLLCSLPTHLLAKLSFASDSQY
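AlphaScreen assay: L3MBTL1 (50 nM final) was preincubated 30 min at room temperature with biotinylated H3(1-15)K9me1 peptide (75 nM final), then 30 min with library compounds; streptavidin donor and nickel chelate acceptor beads (10 ug/mL final) added, 30 min dark.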
JMJD2A Tudor: qHTS Assay for Inhibitors of JMJD2A-Tudor Domain | AlphaScreen JMJD2A-Tudor / H3K4me3 peptide binding | Potency, µM (highest dose often 114 µM), for inactives: at the top dose activity change, negative = inhibition, usual class: inhibitors | actives 4.4% (n = 390,000) | AID 504339, 2011; note: % is set by controls: 0 for no effect and ±100 for the full control effect; nearly all actives have a fitted effect of over 50% in size
G9a inh: qHTS Assay for Inhibitors of Histone Lysine Methyltransferase G9a. Histone-lysine N-methyltransferase EHMT2 (Homo sapiens), Q96KQ7. G9a H3K9 monomethylation, AlphaScreen, 2 h. Potency, µM (doses to about 102 µM), without a hit: at the highest dose activity, negative = inhibition, most hits filed as inhibitors. actives 8.8% (n = 350,000). AID 504332, 2011; note: % is set by controls: 0 for no effect and ±100 for the full control effect; nearly all actives have a fitted effect of over 75% in size
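Quantitative HTS format: methyltransferase activity on a biotin-tagged H3K9 peptide is measured by AlphaScreen, using a rabbit anti-monomethyl-H3K9 antibody with streptavidin donor and anti-IgG acceptor beads. Final levels are 20 nM enzyme, 500 nM peptide, 20 uM SAM; 2 h RT.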
Sfp PPTase inh: qHTS Assay for Inhibitors of Bacillus subtilis Sfp phosphopantetheinyl transferase (PPTase) | AID 1490, 2009 | actives 3.5% (n = 310,000) | Biochemical Sfp PPTase activity, qHTS | 4'-phosphopantetheinyl transferase ffp (Bacillus subtilis), Q9F4F7 | Potency, µM, for inactives: largest response in the series, negative = inhibition, hits mostly inhibitors;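 note: the enzyme is Sfp with the accession as filed and its product quenches rhodamine fluorescence; 0% = enzyme reaction without inhibitor and -100% = no enzyme wells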
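Compounds were incubated with enzyme (final 15 nM) for 15 min at room temperature before substrate addition started the reaction. Fluorescence at 525 nm excitation, 598 nm emission was recorded immediately and after 30 minutes.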
BAZ2B block: qHTS Assay for Inhibitors of BAZ2B; actives 4.4% (n = 360,000); AID 504333, 2011; Bromodomain adjacent to zinc finger domain protein 2B (Homo sapiens), Q9UIF8; AlphaScreen BAZ2B-H3K14Ac peptide displacement; Potency, µM (series often up to 114 µM), for inactives: at the highest dose activity change, negative = inhibition, usual class: inhibitors; note: % is set by controls: 0 for no effect and ±100 for the full control effect; nearly all actives have a fitted effect of over 60% in size
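AlphaScreen displacement of biotin-H3(5-23)K14Ac peptide (50 nM final) from BAZ2B (50 nM final) in PBS pH 7.4, 0.01% Tween-20; complex preformed 30 min RT, then compounds (top 110 uM) 30 min RT, beads 20 min dark.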
Active calls of the source: *; ? = inconclusive; . = not tested or not shown; [ ] = remark or other dose. Calls come from the whole dose curve; as a rule, active = well fitted curve in the direction sought with a large enough effect; inconclusive = small, poorly fitted or top-dose-only effect, or another doubt; inactive = no such curve, though single readings can be large; an effect the other way counts as inactive or inconclusive. Potency is the fitted concentration of half-maximal effect.

SMILES	HP1b binding inh	L3MBTL1 inh	JMJD2A Tudor	G9a inh	Sfp PPTase inh	BAZ2B block
COc1cc(CN2CCc3nc(N4CCN(c5ccccc5F)CC4)ncc3C2)ccc1OC(C)C	18.9%	.	-21.9%	-13.5%[59 µM]	.	?
CCOC(=O)c1ncn2c1[C@H]1CCCN1C(=O)c1cc(OC)ccc1-2	.	.	.	.	-6.4%	.
CN1C(=O)C(Cc2ccc3c(c2)OCO3)C(=O)N(C)C1=O	.	.	.	?	?	-37.0%
O=C(O)c1ccccc1C(=O)O	97.0%	5.6%	-11.7%	1.0%[0.501 µM]	.	?
COc1ccccc1OCC#CCN1CCCC(C)C1 (stereo unspecified)	?	36.6%	11.2µM*	.	-0.3%	25.1µM*
O=c1[nH]c(=O)n(Cc2ccc(F)cc2)c(O)c1C=NCCCO	13.9%	?	-1.5%	25.8%[59 µM]	11.3%	-3.2%
C[C@H](N)Cc1ccccc1	.	.	.	-35.8%[12.7 µM]	7.0%	.
CC(C)(C)c1cc(C=C(C#N)C#N)cc(C(C)(C)C)c1O	17.7%	-19.8%	2.9%	12.6µM*	56.2µM*	?
Nc1c([N+](=O)[O-])ccc(Oc2ccccc2)c1Cl	.	.	.	.	-17.7%	.
C[C@H](NC(=O)[C@@H](N)Cc1ccc(O)cc1)C(=O)N[C@@H](Cc1ccccc1)C(=O)N[C@@H](Cc1ccccc1)C(N)=O	.	.	.	18.9%[59 µM]	-7.7%	.
CCOc1ccc(CN(CCc2ccc3c(c2)OCO3)Cc2ccc(OC)c(Br)c2)cc1	?	.	7.08µM*	?	.	?
O=C(N[C@H]1CN2CCC1CC2)c1ccc(Cl)cc1	.	.	.	?	-17.8%	.
Cc1cc(N2CCCCC2)ccc1C=C1C(=O)N(C)C(=S)N(C)C1=O	?	-17.7%	?	15.8µM*	-92.2%	35.5µM*
Nc1ccc(CCN2CCN(c3cccc(C(F)(F)F)c3)CC2)cc1	-1.7%	.	?	39.8µM*	26.3%	.
O=c1[nH]c(=S)n(Cc2ccco2)c(O)c1C=NCc1cccs1	?	.	?	3.55µM*	-1.2%	5.01µM*
Cc1c(N=Cc2c(O)n(Cc3ccccc3)c(=O)[nH]c2=O)c(=O)n(-c2ccccc2)n1C	19.6%	4.2%	3.4%	-10.3%	8.3%	-5.7%
COC(=O)CN1CN(c2ccccc2)C2(CCN(Cc3ccc4ccccc4c3)CC2)C1=O	.	.	.	.	70.8µM*	.
CCOC(=O)c1c(/N=C/C2C(=O)NC(=S)NC2=O)sc2c1CCC2	39.6%	-16.8%	50.1µM*	?	12.6µM*	-18.7%
O=C1NC(=O)C(=Cc2ccco2)C(=O)N1	-34.3%[57 µM]	.	44.7µM*	.	.	.
CN1C[C@H](C(=O)N[C@]2(C)O[C@@]3(O)C4CCCN4C(=O)[C@H](Cc4ccccc4)N3C2=O)C[C@@H]2c3cccc4[nH]cc(c34)C[C@H]21 (stereo partly specified)	.	.	.	17.1%[12.7 µM]	-25.4%	.
Cc1ccc(N=Nc2cc(C)ccc2N)cc1	?	14.1µM*	?	.	-7.8%	7.94µM*
O=C(Nc1ccc2nc(-c3cccs3)c(-c3cccs3)nc2c1)N1CCCCC1	56.9%	.	13.5%	.	.	.
CC(=O)Nc1ccc(C=C2C(=O)NC(=O)NC2=O)cc1	40.1%	.	-9.0%	.	.	.
CCOC(=O)C1CCN(/C=C2\C(=O)NC(=S)N(CC)C2=O)CC1	67.3%	-6.4%	-12.4%	-6.6%	79.4µM*	-1.3%
O=C(O)Cn1cc(/C=C2\C(=O)NC(=O)N(Cc3ccco3)C2=O)c2ccccc21	-30.5%	5.01µM*	79.4µM*	15.8µM*	28.2µM*	70.8µM*
SMILES	HP1b binding inh	L3MBTL1 inh	JMJD2A Tudor	G9a inh	Sfp PPTase inh	BAZ2B block
CC1(C)C2C[C@@H](O)[C@]3(C)C(CC[C@@]4(C)[C@H](c5ccoc5)C[C@H]5O[C@]543)[C@@]2(C)[C@@H](O)C[C@H]1O (stereo partly specified)	.	.	.	.	-23.6%	.
C[C@H]1CC[C@@H]2[C@@H](C)[C@H]3C(C[C@H]4C5CC[C@H]6C[C@@H](O)CC[C@]6(C)C5CC[C@]34C)N2C1 (stereo partly specified)	36.4%	.	-6.2%	.	-5.4%	.
C[C@@]12CCC(=O)C[C@@H]1CC[C@@H]1[C@@H]2CC[C@]2(C)C(=O)CC[C@@H]12	.	.	.	-41.4%[2.33 µM]	12.4%	.
O=C(c1ccncc1)N1CCC[C@@]2(CCN(Cc3nccs3)C2)C1	.	.	.	-2.1%[12.7 µM]	21.1%	.
COC(=O)c1ccc(CN2CCN(Cc3ccccc3)CC2)cc1	4.0%	9.0%	79.4µM*	-5.8%[59 µM]	3.1%	-10.0%
c1ccc(CCn2nnnc2CN2CCC(n3nnc4ccccc43)CC2)cc1	36.3%	8.6%	-11.0%	-6.1%	7.5%	1.3%
[O]=[Cd]	.	.	.	30.8%[59 µM]	10.9%	.
